The supplement of paper PMC6555819

system: VDR:RXRa (NR concentration 270 nM, RXRa partner concentration 90 nM); test: PBM binding z-score (relative to random genomic background probes); higher = stronger binding; sequences stand for … in GC…GCGATTGACAGCGTAGAATGAAGG
Experimental: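 Protein-binding microarray (Agilent 4x180K custom design, double-stranded 60-nt probes: 5' GC cap, 34-nt variable region, 24-nt constant primer region; full probe sequence given). Purified or IVT nuclear receptor:RXRα heterodimers (3:1 NR:RXRα, mostly 270:90 nM) or homodimers were incubated for 1 h in PBS with 2% milk and no ligand, then detected with Alexa488 antibodies. Fluorescence from o1-orientation probes (~5 replicates averaged) was converted to z-scores against 500 random hg19 background probes. Variable regions are seed direct-repeat (DR0–DR5) sites, all their single-nucleotide variants and half-site ablations.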

Sequence	PBM binding z-score
GGAACGAGGGCAAGTTGATAGAAGAGTTTGATGG	0.975
ATCTCTAGGTCAAGATAGTTCAGTGAATGCAAAT	4.44
CCTACTGGGCCATTCAGAGGTGATTGATCATATG	-0.104
GGAACGAGGGCAAAGTTGATCGCATCTGTCGACG	1.1
GCGACTGGGGCAAAGCAGGTTACCACAAGGTTGG	0.0392
CCTTACGGGTCACTCCAGGCTATAGCATCGGAGT	2.98
AGAACTAGGGCAATGAGTTGATAGCACGGGTGGC	3.17
AGAATGAGGTTTTACGTAGATCAGGGAAGAAAGT	-0.19
CCTATTAGATGACCATAAGGGCAACCGAAGCTCG	0.352
TCGATTAGTTGAAGGGCAACCGACGAGTCCGTTT	0.389
TGTCAAAGTTCAAAAGTAACGTAAGTATCCACAC	3.97
ATCTCTAGGTAAGACTCAGTTCAGTGGAGAACGC	0.529
GCTATTAGTTGAAAGGGCAACCGTATGATTCTCG	0.653
TGTCAAAGTTCGAAGGTAACGTAAGTATCCACAC	1.78
GGATCGAGGGCAAGTTGATAGCAGAGTTTGATGG	0.959
AGAACGAGGGCAGGCTGAGTTGATAGCAGAGTAG	0.431
CCTCGGAGCACAGAAGGTCAGAGCTGTCCGCTTT	1.33
AGAACGAGTGCAATGAGTTGATAGCACGGGTGGC	4.09
GCTAGTCGGTCAGTAAAAGGTCACACACCGGTCG	4.18
GGAACGAGGGGAAAGTTGATAGCATCTGTCGACG	-0.259

Sequence	PBM binding z-score
TCTATTAGTTGAACGGCAACCGACGAGTCCGTTT	0.759
TCTGCTAGGTAAACGATGGTCAGCTAATCTGCTA	-0.409
GCTGCTAGGTTAGGTTGGTCAGCTAACGGGTACG	-0.323
TCTGCTAGGTCGGTTGGTCAGCTAACGAGCTGCC	-0.462
CCGACTGGGGCAGAACGGTTACCATACCATCCGG	-0.643
GATACAGGGTCAACGCCAGAGTACGCGTATTGAT	4.77
CCTACTGGGCCACGAAAAGTCATTGATTCAGTGA	-0.413
AGTCAAAGTTCATCTAGGTAACTTAAGATATGCT	4.95
TCGTGTAGATCAGCAGGTTAAGAAAGCTGGCCAA	0.0438
GCTGCTAGGCCAGGTTGGTCAGCTAACGGGTACG	-1.03
CCGACTGCGGCATAAGGTTACCATAAGCCAGCCC	0.0281
CCTTACGGGACACTCCAGGTTATAGCATCGGAGT	-0.0817
AGTCAAAGTTCATCTAGGTAACGCAAGATATGCT	4.91
CGTCCAGGGTCAGAGAGGTCAGTGAATGCCGAGT	7.46
AGAACGAGGGCACGCTGAGTTGATGGCAGAGTAG	1.86
CCTGCAAGGTCAATGGTCAGCTAAAGCAGCTCGC	3.76
CCTCGGAGGACAGAAGATCAGAGCTGTCCGCTTT	-0.618
TCTTCTAGATCAGCAGGTTAAGAAAGCTGGCCAA	0.175
AGTCAAAGTTCATCTAGGTAACGTAGGATATGCT	5.09
CATACTAGGTCACAGAGGTCAAAGTCCGTGCGTA	7.98
